Calls of active or inactive are those of the source. Rule for the calls: active = hit-call score of the fitted dose curve at least 0.9, where 1 is the maximum; inactive = score below 0.9.
Tests used:
Details in all cases: mRNA level, 48 h; actives raise or lower the signal
[1] = read-out: Peroxisomal acyl-coenzyme A oxidase 1 (ACOX1) gene, ACOX1 (gene 51); experiment: LTEA_HepaRG_ACOX1: Life Technologies and Expression Analysis (LTEA) Assay for Peroxisomal acyl-coenzyme A oxidase 1 (ACOX1) gene using HepaRG (AID 2283467)
In short: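 Human HepaRG hepatic cultures, 48 h treatment with test chemicals up to 100 uM. ACOX1 expression read by qRT-PCR relative to 0.5% DMSO vehicle.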

[2] = read-out: Alkaline Phosphatase, Placental (ALPP) gene, ALPP (gene 250); experiment: LTEA_HepaRG_ALPP: Life Technologies and Expression Analysis (LTEA) Assay for Alkaline Phosphatase, Placental (ALPP) gene using HepaRG (AID 2283468);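 for AC50: differentiated human HepaRG liver cells in serum-free induction medium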
In short: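 HepaRG, 48 h plating then 48 h dosing, serum-free induction medium, 0.5% DMSO. 8 conc, half-log, max 100 uM, duplicates. Endpoint: ALPP transcript by qRT-PCR, housekeeping-normalized; gain or loss fitted vs DMSO.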

[3] = read-out: Bcl-2 (BAD) gene, BAD (gene 572); experiment: LTEA_HepaRG_BAD: Life Technologies and Expression Analysis (LTEA) Assay for Bcl-2 (BAD) gene using HepaRG (AID 2283469)
In short: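 Activity values reflect up- or down-regulation of BAD mRNA in human HepaRG hepatic cells treated 48 h in serum-free medium, with eight-point half-log dosing capped at 100 uM and 0.5% DMSO vehicle.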

[4] = read-out: Bcl-2 (BAX) gene, BAX (gene 581); experiment: LTEA_HepaRG_BAX: Life Technologies and Expression Analysis (LTEA) Assay for Bcl-2 (BAX) gene using HepaRG (AID 2283470)
In short: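 Human HepaRG cells treated in duplicate for 48 h across eight concentrations (max 100 uM, 0.5% DMSO); BAX expression measured by qRT-PCR.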

[5] = read-out: adenosine kinase (ADK) gene, ADK (gene 132); experiment: LTEA_HepaRG_ADK: Life Technologies and Expression Analysis (LTEA) Assay for adenosine kinase (ADK) gene using HepaRG (AID 2283471)
In short: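 Read-out is ADK transcript level measured by qRT-PCR and normalised to three housekeeping genes. Cells are human HepaRG, dosed for 48 h at up to 100 uM in 0.5% DMSO. Gain or loss of signal is fitted against DMSO controls.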

[6] = read-out: BCL2L11 (gene 10018); experiment: LTEA_HepaRG_BCL2L11: Life Technologies and Expression Analysis (LTEA) Assay for Bcl-2 (BCL2L11) gene using HepaRG (AID 2283473)
In short: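 Read-out is BCL2L11 transcript level by qRT-PCR, normalized to three housekeeping genes and fitted bidirectionally against 0.5% DMSO vehicle. HepaRG cells received chemicals for 48 h in serum-free induction medium, 100 uM down in half-log dilutions.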

[7] = read-out: Apolipoprotein A-V (APOA5) gene, APOA5 (gene 116519); experiment: LTEA_HepaRG_APOA5: Life Technologies and Expression Analysis (LTEA) Assay for Apolipoprotein A-V (APOA5) gene using HepaRG (AID 2283474)
In short: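 Readout is APOA5 transcript level by qRT-PCR on Fluidigm dynamic arrays, normalized to three housekeeping genes. HepaRG cultures received chemicals for 48 h at up to 100 uM (half-log steps, 0.5% DMSO), with gain or loss scored relative to DMSO.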

[8] = read-out: Apoptosis regulator Bcl-2 (Homo sapiens) (UniProt P10415); experiment: LTEA_HepaRG_BCL2: Life Technologies and Expression Analysis (LTEA) Assay for Bcl-2 gene using HepaRG (AID 2283475);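 note: BCL2 transcript by TaqMan qRT-PCR normalised to ACTB GAPDH and POLR2A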
In short: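 Each chemical was tested in duplicate on HepaRG cultures held in serum-free induction medium for 48 h, highest concentration 100 uM with half-log dilutions. Transcript levels came from multiplexed qRT-PCR, normalised to housekeeping genes; activity was scored in either direction relative to DMSO.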

[9] = read-out: Caspase-3 (Homo sapiens) (UniProt P42574); experiment: LTEA_HepaRG_CASP3: Life Technologies and Expression Analysis (LTEA) Assay for cysteine-aspartic acid protease (CASP3) using HepaRG (AID 2283477)
In short: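 Read-out is CASP3 mRNA level by TaqMan qRT-PCR in human HepaRG cells after 48 h chemical exposure. Eight half-log concentrations topping at 100 uM were tested in 0.5% DMSO; gain or loss was fitted relative to DMSO.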

[10] = read-out: Cytochrome P450 (CYP24A1), CYP24A1 (gene 1591); experiment: LTEA_HepaRG_CYP24A1: Life Technologies and Expression Analysis (LTEA) Assay for Cytochrome P450 (CYP24A1) using HepaRG (AID 2283478)
In short: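 HepaRG, 48 h chemical exposure, 8-pt half-log CRC from 100 uM, 0.5% DMSO vehicle, duplicates. Endpoint: CYP24A1 mRNA by Fluidigm TaqMan qRT-PCR, normalized ACTB/GAPDH/POLR2A; gain/loss fit vs DMSO.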

[11] = read-out: Cytochrome P450 (CYP1A2), CYP1A2 (gene 1544); experiment: LTEA_HepaRG_CYP1A2: Life Technologies and Expression Analysis (LTEA) Assay for Cytochrome P450 (CYP1A2) using HepaRG (AID 2283479)
In short: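 CYP1A2 transcript induction or loss, quantified by Fluidigm qRT-PCR against three housekeeping genes, was fitted bidirectionally against 0.5% DMSO controls. Human HepaRG cells received eight half-log concentrations from 100 uM over 48 h.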

[12] = read-out: Cytochrome P450 (CYP2B6), CYP2B6 (gene 1555); experiment: LTEA_HepaRG_CYP2B6: Life Technologies and Expression Analysis (LTEA) Assay for Cytochrome P450 (CYP2B6) using HepaRG (AID 2283481)
In short: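 HepaRG cells plated 48 h, switched to serum-free induction medium, then dosed 48 h (8 points, half-log from 100 uM, 0.5% DMSO). RNA isolated; CYP2B6 expression measured by qRT-PCR; gain or loss fitted relative to DMSO.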

[13] = read-out: Cytochrome P450 2C19 (Homo sapiens) (UniProt P33261); experiment: LTEA_HepaRG_CYP2C19: Life Technologies and Expression Analysis (LTEA) Assay for CYP2C19 using HepaRG (AID 2283482)
In short: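 Transcript levels of CYP2C19 were quantified by qRT-PCR after HepaRG cells were treated for 48 hours with test chemicals up to 100 uM (eight half-log concentrations, 0.5% DMSO vehicle). Gain or loss of signal was fitted relative to DMSO.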

[14] = read-out: CYP2C8 (gene 1558); experiment: LTEA_HepaRG_CYP2C8: Life Technologies and Expression Analysis (LTEA) Assay for CYP2C8 using HepaRG (AID 2283483)
In short: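 This is a transcriptional endpoint in HepaRG cultures: 48 h exposure, highest concentration 100 uM. CYP2C8 mRNA is quantified by TaqMan qRT-PCR.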

[15] = read-out: CYP2C9 (gene 1559); experiment: LTEA_HepaRG_CYP2C9: Life Technologies and Expression Analysis (LTEA) Assay for CYP2C9 using HepaRG (AID 2283484)
In short: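 Eight-point concentration-response (highest 100 uM, half-log dilutions) in HepaRG cells for 48 h; CYP2C9 expression by qRT-PCR normalized to ACTB, GAPDH, POLR2A. Bidirectional fit, DMSO baseline.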

[16] = read-out: CYP2E1 (gene 1571); experiment: LTEA_HepaRG_CYP2E1: Life Technologies and Expression Analysis (LTEA) Assay for CYP2E1 using HepaRG (AID 2283485)
In short: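 Assay uses 48 h exposure of HepaRG hepatic cells, eight concentrations to 100 uM. Expression of CYP2E1 is quantified by TaqMan qRT-PCR with ACTB, GAPDH and POLR2A normalization; curves fitted in both directions relative to vehicle.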

[17] = read-out: CYP4A11 (gene 1579); experiment: LTEA_HepaRG_CYP4A11: Life Technologies and Expression Analysis (LTEA) Assay for CYP4A11 using HepaRG (AID 2283486)
In short: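 HepaRG, 48 h chem exposure, 8 conc (100 uM top, half-log), 0.5% DMSO vehicle; qRT-PCR readout, housekeeping-gene normalized; bidirectional curve fit vs DMSO baseline.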

[18] = read-out: Bcl-2 (BID) gene, BID (gene 637); experiment: LTEA_HepaRG_BID: Life Technologies and Expression Analysis (LTEA) Assay for Bcl-2 (BID) gene using HepaRG (AID 2283476)
In short: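 Assay used HepaRG hepatic cells treated 48 h in serum-free medium with half-log dilutions from 100 uM. Endpoint: BID mRNA, qRT-PCR, normalized to ACTB/GAPDH/POLR2A.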

[19] = read-out: cysteine-aspartic acid protease (CASP8), CASP8 (gene 841); experiment: LTEA_HepaRG_CASP8: Life Technologies and Expression Analysis (LTEA) Assay for cysteine-aspartic acid protease (CASP8) using HepaRG (AID 2283480)
In short: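 Concentration-response in duplicate up to 100 uM (half-log steps, 0.5% DMSO) on differentiated HepaRG cultures for 48 h. Expression change of CASP8 mRNA is determined by TaqMan qRT-PCR with housekeeping-gene normalization.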

Caspase-3 (Homo sapiens), sequence (P42574 whole entry, looked up): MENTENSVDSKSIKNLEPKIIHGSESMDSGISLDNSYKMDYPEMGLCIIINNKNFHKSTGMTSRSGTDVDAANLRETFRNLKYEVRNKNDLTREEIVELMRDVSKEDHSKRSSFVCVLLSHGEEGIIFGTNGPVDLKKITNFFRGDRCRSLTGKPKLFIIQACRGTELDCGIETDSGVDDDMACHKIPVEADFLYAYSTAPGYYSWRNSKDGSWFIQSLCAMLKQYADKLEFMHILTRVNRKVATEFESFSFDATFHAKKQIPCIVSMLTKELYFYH
Cytochrome P450 2C19 (Homo sapiens), sequence (P33261 whole entry, looked up): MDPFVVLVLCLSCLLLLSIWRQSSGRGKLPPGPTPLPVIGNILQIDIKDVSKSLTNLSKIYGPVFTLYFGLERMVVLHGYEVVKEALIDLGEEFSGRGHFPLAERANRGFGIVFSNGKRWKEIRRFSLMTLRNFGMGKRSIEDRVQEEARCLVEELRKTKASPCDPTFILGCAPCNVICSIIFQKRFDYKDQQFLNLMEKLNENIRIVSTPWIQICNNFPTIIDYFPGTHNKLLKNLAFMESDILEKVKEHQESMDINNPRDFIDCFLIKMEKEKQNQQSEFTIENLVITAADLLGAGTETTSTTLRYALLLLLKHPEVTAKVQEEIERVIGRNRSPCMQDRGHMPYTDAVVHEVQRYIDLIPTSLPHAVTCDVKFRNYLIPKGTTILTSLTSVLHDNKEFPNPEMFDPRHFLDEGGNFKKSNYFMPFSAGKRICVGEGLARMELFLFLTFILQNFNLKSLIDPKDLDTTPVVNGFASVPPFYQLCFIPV
Apoptosis regulator Bcl-2 (Homo sapiens), sequence (P10415 whole entry, looked up): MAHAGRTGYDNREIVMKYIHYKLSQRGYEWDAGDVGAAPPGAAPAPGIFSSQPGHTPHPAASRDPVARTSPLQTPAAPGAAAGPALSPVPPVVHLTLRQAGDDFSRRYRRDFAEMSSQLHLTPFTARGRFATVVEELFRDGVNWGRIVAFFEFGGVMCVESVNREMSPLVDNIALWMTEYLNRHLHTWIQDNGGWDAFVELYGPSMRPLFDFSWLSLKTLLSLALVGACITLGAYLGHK

Clc1ccc(C(c2ccccc2Cl)C(Cl)(Cl)Cl)cc1 (centres undefined)
outcome [1]: inactive | outcome [2]: inactive | outcome [3]: inactive | outcome [4]: inactive | outcome [5]: inactive | outcome [6]: inactive | AC50 [7]: 10.7 µM (active) | outcome [8]: inactive | outcome [9]: inactive | outcome [10]: inactive | outcome [11]: inactive | AC50 [12]: 0.213 µM (active) | AC50 [13]: 1.76 µM (active) | AC50 [14]: 0.794 µM (active) | outcome [15]: inactive | AC50 [16]: 39.8 µM (active) | AC50 [17]: 40.7 µM (active)

CC#Cc1cc(C)nc(Nc2ccccc2)n1
outcome [1]: inactive | AC50 [2]: 50 µM (active) | outcome [3]: inactive | outcome [4]: inactive | outcome [5]: inactive | outcome [7]: inactive | outcome [8]: inactive | outcome [18]: inactive | outcome [9]: inactive | outcome [10]: inactive | AC50 [11]: 7.61 µM (active) | AC50 [12]: 10.3 µM (active) | AC50 [13]: 24.9 µM (active) | AC50 [14]: 48 µM (active) | AC50 [15]: 19.8 µM (active) | AC50 [16]: 13.6 µM (active) | AC50 [17]: 1.1 µM (active)

CC1=C2C[C@H]3[C@@H](CC=C4C[C@@H](O)CC[C@@]43C)[C@@H]2CC[C@]12O[C@@H]1C[C@H](C)CN[C@H]1[C@H]2C
outcome [1]: inactive | outcome [2]: inactive | outcome [3]: inactive | outcome [4]: inactive | outcome [5]: inactive | outcome [7]: inactive | outcome [8]: inactive | outcome [9]: inactive | outcome [10]: inactive | outcome [11]: inactive | outcome [19]: inactive | outcome [12]: inactive | outcome [13]: inactive | outcome [14]: inactive | outcome [15]: inactive | outcome [16]: inactive | outcome [17]: inactive

CCC(C)(c1ccc(O)cc1)c1ccc(O)cc1
outcome [1]: inactive | outcome [2]: inactive | outcome [3]: inactive | outcome [4]: inactive | outcome [5]: inactive | outcome [7]: inactive | outcome [8]: inactive | outcome [18]: inactive | outcome [9]: inactive | outcome [10]: inactive | AC50 [11]: 89.2 µM (active) | outcome [12]: inactive | outcome [13]: inactive | outcome [14]: inactive | outcome [15]: inactive | outcome [16]: inactive | outcome [17]: inactive

C[C@]12CCC(=O)C=C1CC[C@@H]1[C@@H]2CC[C@@]2(C)[C@H]1CC[C@]2(C)O
outcome [1]: inactive | AC50 [2]: 24.5 µM (active) | outcome [4]: inactive | outcome [5]: inactive | outcome [6]: inactive | AC50 [7]: 45.8 µM (active) | AC50 [8]: 10.9 µM (active) | outcome [9]: inactive | outcome [10]: inactive | AC50 [11]: 45.8 µM (active) | AC50 [12]: 10.8 µM (active) | AC50 [13]: 0.207 µM (active) | outcome [14]: inactive | outcome [15]: inactive | AC50 [16]: 79.5 µM (active) | AC50 [17]: 73.6 µM (active)

Cc1ccccc1[N+](=O)[O-]
outcome [1]: inactive | outcome [2]: inactive | outcome [3]: inactive | outcome [4]: inactive | outcome [5]: inactive | outcome [7]: inactive | outcome [8]: inactive | outcome [9]: inactive | outcome [10]: inactive | outcome [11]: inactive | outcome [19]: inactive | AC50 [12]: 13.9 µM (active) | outcome [13]: inactive | outcome [14]: inactive | outcome [15]: inactive | outcome [16]: inactive | outcome [17]: inactive

CN(C)c1nc(=O)n(C2CCCCC2)c(=O)n1C
outcome [1]: inactive | AC50 [2]: 12.5 µM (active) | outcome [3]: inactive | outcome [4]: inactive | outcome [5]: inactive | outcome [7]: inactive | outcome [8]: inactive | outcome [18]: inactive | outcome [9]: inactive | outcome [10]: inactive | outcome [11]: inactive | outcome [19]: inactive | AC50 [12]: 33.6 µM (active) | outcome [13]: inactive | outcome [14]: inactive | outcome [15]: inactive | outcome [16]: inactive | outcome [17]: inactive

Source: PubChem BioAssay (EPA / NIEHS)
